High-throughput results (PubChem BioAssay)
A selection: hits, their analogues and other compounds. The true share with any hit is near 4.1%.
PRMT1 inh: inhibitors of human PRMT1; recombinant PRMT1, activity-based probe fluorescence polarization; AID 652257; 370,000 compounds, 1.3% hits; inhibition, % at 2.79 µM; Q99873;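 active means inhibition above about 21% made by adding two undisclosed values, limit read from the data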
MBD2 inh: blocks human MBD2 binding to methylated DNA; Q9UBB5; TR-FRET, MBD2 binding to methylated oligonucleotide; inhibition, % at 4.4 µM; 370,000 compounds, 0.31% hits; AID 686964; in the data active means inhibition above about 13%
LEDGF integ inh: blocks HIV-1 LEDGF/p75-dependent DNA integration; TR-FRET IN-LEDGF/p75 DNA integration, Eu/Cy5; 370,000 compounds, 0.64% hits; AID 743269; inhibition, % at 3.7 µM;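 active means inhibition above the screen-wide mean plus 3 SD, cut at about 13% in these data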;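 further: signal is the Cy5 over europium emission ratio at 671 and 618 nm; 0% = plate median of compound wells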
rCAG binder: r(CAG) repeat RNA binding | 370,000 compounds, 1.3% hits | TO-PRO-1 dye displacement fluorescence | AID 651821 | inhibition, % at 3 µM;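 active means inhibition above the plate cutoff, the mean of all test compounds on that plate plus 3 SD, cut at about 35% in these data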;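 further: 0% = DMSO alone and 100% = 100 µM mitoxantrone as full dye displacement; higher means more dye released from RNA so lower well fluorescence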
ABHD5 PLIN5 PPI: blocks binding of human ABHD5 to perilipin-5 | Q00G26+Q8WTS1 | Split G. princeps luciferase complementation, luminescence, 4 h | inhibition, % at 4 µM | 360,000 compounds, 0.78% hits | AID 602281;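 active means inhibition above the mean inhibition across every tested compound plus 3 SD, cut at about 22% in these data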;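 further: 0% = DMSO only wells and the 100% control is not disclosed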
Target sequence (Q00G26 whole entry, looked up): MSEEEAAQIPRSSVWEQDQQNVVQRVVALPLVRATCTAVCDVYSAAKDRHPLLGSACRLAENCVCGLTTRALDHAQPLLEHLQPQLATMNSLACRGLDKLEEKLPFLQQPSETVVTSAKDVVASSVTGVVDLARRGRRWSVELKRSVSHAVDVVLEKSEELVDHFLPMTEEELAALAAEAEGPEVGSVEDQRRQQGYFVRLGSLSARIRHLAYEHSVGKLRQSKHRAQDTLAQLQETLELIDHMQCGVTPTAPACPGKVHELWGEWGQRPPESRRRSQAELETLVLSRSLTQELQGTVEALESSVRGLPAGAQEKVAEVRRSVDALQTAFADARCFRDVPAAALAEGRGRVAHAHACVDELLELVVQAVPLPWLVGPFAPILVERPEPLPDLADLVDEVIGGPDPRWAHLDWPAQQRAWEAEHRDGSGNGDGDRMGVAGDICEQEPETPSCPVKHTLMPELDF
Target sequence (Q8WTS1 whole entry, looked up): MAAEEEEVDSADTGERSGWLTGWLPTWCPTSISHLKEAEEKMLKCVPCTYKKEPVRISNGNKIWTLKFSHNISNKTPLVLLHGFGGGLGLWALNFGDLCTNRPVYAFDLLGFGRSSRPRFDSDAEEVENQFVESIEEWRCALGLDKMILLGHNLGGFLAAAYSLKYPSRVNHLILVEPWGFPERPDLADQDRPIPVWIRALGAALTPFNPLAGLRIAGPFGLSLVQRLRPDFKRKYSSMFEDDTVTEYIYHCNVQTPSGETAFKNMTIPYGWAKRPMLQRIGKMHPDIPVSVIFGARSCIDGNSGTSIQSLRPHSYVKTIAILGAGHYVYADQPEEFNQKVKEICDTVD
UHRF1 MBD2 ctr: blocks human UHRF1 binding to methylated DNA | UHRF1 binding to methylated oligo, TR-FRET | inhibition, % at 4.4 µM | 370,000 compounds, 0.75% hits; in the data active means inhibition above about 21%;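 further: UHRF1 SRA domain binding a hemimethylated CpG hairpin DNA probe; 0% = median of test compound wells and 100% = reference inhibitor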
The depositor's hits bear a star; i = inactive; . = not tested or not shown.

SMILES | PRMT1 inh | MBD2 inh | LEDGF integ inh | rCAG binder | ABHD5 PLIN5 PPI | UHRF1 MBD2 ctr
Cc1ccccc1NC(=O)[C@@H]1CC(=O)O[C@@H]1c1ccccc1 | 3.9 | 2.2 | -3.1 | 1.5 | . | 1.4
S=c1[nH]nc(-c2cc3c(s2)-c2ccccc2CC3)o1 | 21.5* | -5.1 | -0.4 | 47.6* | -44.7 | -2.6
CC(=O)Nc1sc2c(c1-c1cc3ccccc3o1)CCNC2 | 2.2 | -0.7 | -0.5 | . | . | -16.0
CC(C)C(C(=O)NCc1ccccc1)N1CCN(CCN2CCOCC2)CC1 (configuration not stated) | -3.9 | -3.7 | 0.6 | 0.9 | . | -1.7
C[C@H]1CN(S(=O)(=O)C(C)(C)C)[C@@H](CCO)/C1=C\c1ccccc1 | 0.8 | -2.6 | -1.9 | 2.1 | . | 1.7
Cn1cccc1/C=N/NC(=O)c1ccc[n+]([O-])c1 | -2.0 | 0.7 | 2.1 | -1.7 | 2.5 | 22.1*
Cc1ccc2c(c1)/C(=C/c1ccccc1)C(=O)N2 | -2.2 | -0.2 | -6.2 | 4.5 | 23.1* | -1.4
CCNC(=S)N/N=C(\C)c1cccc(C(F)(F)F)c1 | -4.6 | -5.9 | 5.4 | -4.9 | -6.0 | 36.2*
CCOC(=O)C1CCCN(C(=O)CN2C(=O)/C(=C/c3ccc(OC)cc3)Oc3ccccc32)C1 (configuration not stated) | -0.5 | 6.4 | -2.0 | 4.3 | -0.4 | 22.2*
CCN(C(=O)COC(=O)/C=C/c1cnc2ccccc2n1)c1ccccc1 | 8.0 | -0.9 | -4.0 | -4.3 | 4.0 | 25.7*
CCOc1ccc(-n2c(C)cc(/C=C3/C(=N)N4C(=NC3=O)SN=C4S(C)(=O)=O)c2C)cc1 | 1.3 | -8.3 | -0.2 | 24.4 | -3.0 | -2.9
COc1ccc(C(NC(=O)/C=C\c2ccco2)c2ccc(OC)c(OC)c2)cc1 (configuration not stated) | 16.8 | -2.1 | 0.3 | 11.8 | 22.2* | -1.1
CC(CCN1CCC(C(O)(c2ccccc2)c2ccccc2)CC1)Oc1cccc(Cl)c1 (configuration not stated) | -4.5 | -4.0 | -1.8 | 3.5 | . | -1.6
O=C(O)c1ccc(NS(=O)(=O)c2ccc(Cl)c(C(=O)Nc3ccccc3)c2)cc1 | -1.0 | -3.2 | 3.5 | 3.4 | 9.5 | 22.6*
COc1ccccc1N1CCN(C(=O)c2cc3c(C)nn(-c4ccccc4)c3s2)CC1 | 4.5 | 2.2 | -2.1 | 5.8 | . | -0.7
Cc1noc(NS(=O)(=O)c2ccc(N/C=C/C(=O)c3ccc(F)cc3)cc2)c1C | -1.4 | -7.1 | 0.5 | 14.0 | 2.0 | -0.5
COc1ccc(-c2cccc(NS(=O)(=O)c3cc([N+](=O)[O-])c(C)c([N+](=O)[O-])c3)c2)nn1 | -0.3 | -1.6 | -1.0 | 56.9* | 0.7 | -2.0
Nc1ccc2ccc(NS(=O)(=O)N3CCCCC3)cc2c1 | 2.7 | -6.5 | 0.6 | 12.3 | . | -3.2
COc1ccc(C(CC(=O)c2ccc(C)cc2)Sc2ccccc2N)cc1 (configuration not stated) | 24.4* | -2.0 | 0.8 | 5.7 | -4.3 | 3.2
COc1ccccc1OCC(=O)NCCSCc1ccccc1Cl | 2.2 | 5.3 | 1.9 | -5.3 | -7.4 | 24.8*
Nc1nc(Cn2nnc(-c3ccccc3F)n2)nc(N2CCOCC2)n1 | -0.7 | -2.9 | 0.7 | -4.4 | 0.3 | -1.0
Cc1cc(N2CCNC[C@@H]2C)ccc1N1CCS(=O)(=O)CC1 | -0.6 | 0.3 | -0.2 | 1.7 | . | -0.4
COc1ccc(S(=O)(=O)Nc2ccc3c(c2)OCO3)cc1 | 0.9 | 2.3 | 0.7 | -1.5 | 3.0 | -3.7
COC(=O)CSc1nnc(-c2n[nH]c3c2CCC3)n1N | 5.6 | 0.2 | 0.6 | 0.5 | . | -1.3
CCN1/C(=C/c2ccc3cc(C)ccc3[n+]2CC)Sc2ccccc21 | -13.9 | -0.7 | 1.2 | -143.3 | 22.9* | -42.4
SMILES | PRMT1 inh | MBD2 inh | LEDGF integ inh | rCAG binder | ABHD5 PLIN5 PPI | UHRF1 MBD2 ctr
Cc1cc(C)c2cc(CN(Cc3ccco3)C(=S)NCC3CCCO3)c(=O)[nH]c2c1 (configuration not stated) | 10.8 | 4.4 | -1.3 | 2.4 | 6.7 | 44.8*
Cc1ccc(S(=O)(=O)N2[C@@H](c3ccc(Br)cc3)C(C(=O)O)=CC[C@H]2c2cccc(Cl)c2)cc1 | -5.2 | -3.9 | -0.7 | 14.1 | 5.1 | 2.2
CCC(CC)C(=O)Nc1c2c(nn1-c1ccc(OC)cc1)CS(=O)C2 (configuration not stated) | -1.3 | -2.9 | -0.1 | 3.1 | 2.5 | 38.8*
Cc1ccc(-c2csc(NCCn3c(-c4ccncc4)nc4ccccc43)n2)cc1 | 3.1 | -4.1 | 0.0 | 3.8 | 10.5 | 22.3*
NC(=O)c1c(N)[nH]c(C(=O)c2ccccc2)c1-c1ccccc1Cl | 0.6 | -2.4 | -2.4 | 5.6 | . | 1.8
COC(=O)C1CC(=O)N(c2ccc(OCc3ccccc3Cl)cc2)C1 (configuration not stated) | 1.6 | 0.7 | 0.9 | -5.4 | 7.9 | 24.0*
C#CCN1C(=O)[C@]2(OCCC=C[C@H]2C)c2cc(OC)ccc21 | -1.4 | 2.1 | 2.1 | 0.5 | . | -1.6
CN1CCCCC(NC(=O)c2cccc(F)c2)C1=O (configuration not stated) | -1.2 | 4.6 | -3.6 | 1.4 | . | 1.2
CC(=O)NCc1ccc(OCCCN2CCC(C(O)(c3ccccc3)c3ccccc3)CC2)cc1 | 6.5 | 9.7 | -4.4 | -1.3 | . | 2.8
C=CCN1C(=O)/C(=C\c2cccs2)C(C(=O)OC)=C1C | -2.1 | -3.1 | -0.4 | -0.3 | -3.5 | -1.3
NC(Cc1ccc(C(F)(F)F)cc1)c1csc(NC(=O)Nc2ccccc2Cl)n1 (configuration not stated) | -4.4 | 1.4 | 2.2 | 14.0 | -16.1 | -1.7
Cc1ccc(N2CC(C(=O)OCC(=O)Nc3cccc(Cl)c3C)CC2=O)cc1 (configuration not stated) | -1.1 | 4.6 | -1.5 | -0.2 | 6.3 | 89.8*
COc1cccc(-c2coc3c(C)c4oc(=O)c(CC(=O)O)c(C)c4cc23)c1 | 1.2 | 2.9 | -0.6 | 10.7 | -1.5 | -2.0
CC(C)[C@H](NC(=O)c1ccc(Cl)c(Cl)c1)C(=O)N1CCC[C@H]1C(=O)NCCc1ccccc1Cl | 0.6 | -0.3 | 1.2 | 1.5 | . | -1.4
COCCCn1c(=NC(C)=O)c(C#N)cc2c(=O)n3cccc(C)c3nc21 | -3.1 | -3.3 | 4.4 | -1.5 | 6.7 | -5.1
CCC(C)(C)n1nnnc1C(c1ccccc1)N1CCc2ccccc2C1 (configuration not stated) | -2.8 | 1.4 | 2.3 | 1.2 | -1.8 | -2.3
COc1ccc(OCc2cc(C(=O)NC(C)Cn3cncn3)no2)c(Cl)c1 (configuration not stated) | -4.8 | 9.2 | 6.8 | 15.3 | 12.4 | 26.8*
Cc1nn(C(C)c2nc(-c3ccccc3)no2)c(C)c1[N+](=O)[O-] (configuration not stated) | -0.4 | -1.1 | -2.6 | -2.0 | 3.5 | 33.3*
Cn1c(-c2ccc3c(c2)OCO3)cnc1NCc1ccccc1Cl | 2.1 | -7.3 | -2.0 | 2.0 | -10.4 | 47.7*
COc1ccc2c(c1)c[n+](C)c1c3cc(OC)c(OC)cc3ccc21 | 0.7 | 9.9 | -0.1 | 18.1 | 22.5* | -37.8
O=C(CSc1nnc(-c2ccccn2)o1)Nc1ccccc1 | 3.0 | -1.6 | -1.8 | -3.0 | -1.6 | 4.9
O=C(O)c1ccc(N=N/C(=N\Nc2ccc(C(=O)O)cc2)c2ccccc2)cc1 | 0.1 | -3.7 | -2.5 | 76.5* | 5.4 | -1.6
